“And” between values parts separate entries of the source, which are not always exact repeats. Equal entries are not always repeated. This is part of a sample that, as a whole, favours compounds with a hit. Of some 83,000 tested, about 20% had one in any assay.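 Each cell line was grown in a 96-well plate and treated with one concentration of compound for 48 hours. Values below 10 were considered active.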 Unmarked numbers belong to inactive results. The source made the active and inactive calls.

Consider 8 molecules from PubChem BioAssay (NCI).

What all share (test): NCI-60 one-dose screen, 48 h (100 = growth as untreated, 0 = no growth, -100 = all killed)
In assay [1] the test system is SR leukemia. The settings on record: 10 µM unless noted.
Assay [2] deals with RPMI-8226 leukemia. The settings on record: 10 µM unless noted.
Assay [3] relates to OVCAR-8 ovarian. The settings on record: 10 µM unless noted.
Assay [4] deals with OVCAR-5 ovarian. Particulars: 10 µM unless noted.
The test system of assay [5] is OVCAR-4 ovarian. Particulars: 10 µM unless noted.
Assay [6] relates to SK-OV-3 ovarian. The settings on record: 10 µM unless noted.
The subject of assay [7] is IGROV1 ovarian. Particulars: 10 µM unless noted.
The subject of assay [8] is OVCAR-3 ovarian. The settings on record: 10 µM unless noted.
For assay [9], the system named is NCI/ADR-RES ovarian. The settings on record: 10 µM unless noted.
The subject of assay [10] is T-47D breast. The settings on record: 10 µM unless noted.
Assay [11] deals with MDA-MB-435 melanoma. The settings on record: 10 µM unless noted.
The subject of assay [12] is SW-620 colon. Particulars: 10 µM unless noted.
Assay [13] deals with MCF7 breast. Particulars: 10 µM.
In assay [14] the test system is HCT-116 colon. The settings on record: 10 µM unless noted.
The subject of assay [15] is HCC-2998 colon. Particulars: 10 µM unless noted.
The subject of assay [16] is KM12 colon. Particulars: 10 µM unless noted.
Assay [17] deals with BT-549 breast. Particulars: 10 µM unless noted.
In assay [18] the test system is HS 578T breast. Particulars: 10 µM unless noted.

As to `CCCCCC(CCCCC)C(=O)O`, the growth in assay [1] was 99.7%; in assay [2], 97.3%; in [3], 113%; in assay [4] it was 110%; in assay [5] it was 106%; in assay [6] it was 98.4%. Besides, the growth in assay [7] is 96.3%; in assay [8], 118%; in assay [9], 117%; in assay [10], 100%; in [11] it was 123%; in assay [12], 110%. Also, the growth was 100% in assay [13], 109% in assay [14], 119% in assay [15] and 109% in [16].
Regarding `N#CC1C(=O)SC2c3ccccc3C(=O)c3ccccc3C12` (stereo unspecified), the growth in [1] is 90.1%; in assay [2], 94.6%; in [3], 99%; in [4], 105%; in assay [5], 99.1%; in assay [6] it was 98.2%. The growth is 110% in assay [7]; 109% in assay [8]; 104% in assay [9]; 89% in assay [10]; 101% in assay [17]; 107% in [11]. For the same molecule, the growth in [12] is 101%; in [13] it was 98.9%; in assay [14], 102%; in assay [16], 96.6%.
Consider `CN(C)c1ccc(/C=N/N=C(\C#N)[S][Sn]([Cl])([c]2ccccc2)[c]2ccccc2)cc1`, for which the growth in assay [1] is 5.61% (active); in [2], -13.8% (active); in assay [4] it was 13.1%; in assay [5], 28.1%; in assay [6], 99.7%; in assay [7] it was 43%. The growth in assay [8] is -80.1% (active); in [18], 61.7%; in assay [9] it was 66.9%; in assay [10], -65.8% (active); in assay [17] it was 57.5%; in assay [11] it was 15.6%. Also, the growth is -52.2% (active) in [12]; -81.9% (active) in assay [13]; -59.4% (active) in assay [14]; 63.5% in assay [15]; 63.3% in [16].
With `CC1OC(OC2C(OC3CCC4(C)C(CCC5(C)C4CC=C4C6CC(C)(C)CCC6(CO)C(O)CC45C)C3(C)C)OC(C(=O)O)C(OC3OC(COC4OC(CO)C(O)C(O)C4O)C(O)C(O)C3O)C2O)C(O)C(O)C1O` (stereo unspecified), the growth in [1] was -44.2% (active); in assay [2], -23.5% (active); in assay [4] it was -64% (active); in assay [5], -84.3% (active); in assay [6], -83.4% (active); in assay [7] it was -81.6% (active). The growth is -50.7% (active) in [8]; -35.2% (active) in assay [18]; -68% (active) in [9]; -72.7% (active) in [10]; -92.5% (active) in [17]; -85.3% (active) in assay [11]. Moreover, the growth is -64.2% (active) in [12]; -67.7% (active) in [13]; -88% (active) in assay [14]; -81.9% (active) in [15]; -70.9% (active) in [16].
Consider `Cc1ccc(NS(=O)(=O)c2ccc(C)cc2)cc1`, for which the growth in assay [1] is 91.7% and 97.8%; in assay [2], 83.1% and 95.2%; in assay [3] it was 97.5% and 92.7%; in assay [4] it was 111% and 105%; in assay [5] it was 93.7% and 106%; in assay [6], 109% and 101%. Further, the growth in [7] is 111% and 107%; in assay [8] it was 105% and 98.9%; in assay [9], 104% and 99.7%; in assay [10], 94.1% and 83.7%; in assay [17], 117% and 105%; in [11], 108% and 109%. For the same molecule, the growth in assay [12] was 104% and 107%; in assay [13] it was 88% and 91.2%; in assay [14], 102% and 98.1%; in assay [15] it was 97.7% and 97.8%; in assay [16], 91.2% and 89.2%.
Consider `NC(=O)/C=C/C(=O)c1c(Cl)cccc1Cl`, for which the growth was -42% (active) in assay [1]; -34.7% (active) in assay [2]; -67.4% (active) in assay [3]; -99.6% (active) in assay [4]; -67.4% (active) in assay [5]; 59% in assay [6]. Moreover, the growth was -57.5% (active) in [7]; -81.3% (active) in assay [8]; -62.4% (active) in assay [10]; -42.4% (active) in assay [17]; -68% (active) in [11]; -71% (active) in [12]. Moreover, the growth in assay [13] is -68.9% (active); in assay [14] it was -100% (active); in assay [15], -98.6% (active); in [16], -51.4% (active).
As to `Oc1ccc(/C=N/NC(=S)Nc2ccccc2)nc1`, the growth in [1] was -22.7% (active); in assay [2], 6.99% (active); in [3], 15.2%; in assay [4] it was 34.1%; in assay [6], 18.9%; in [7] it was 23.2%. Further, the growth in assay [8] is 20%; in assay [18], 88.5%; in assay [10] it was 12.6%; in assay [17], 44.8%; in assay [11], 31.5%; in assay [12] it was 39.4%. Further, the growth in assay [13] is 16.4%; in assay [14], 21%; in assay [16] it was 11.3%.
Turning to `C=CCOc1ccc(N=NC(C#N)C#N)cc1`, the growth in assay [1] was 8.51% (active); in assay [2], 2.95% (active); in [3], 86.9%; in assay [4], 93.8%; in assay [5], 31.6%; in assay [6] it was 52.7%. Besides, the growth in assay [7] is 53.3%; in assay [8], 39.7%; in [9], 103%; in assay [10], -2.81% (active); in assay [17] it was 92.1%; in [11] it was 88.3%. For the same molecule, the growth in assay [12] is 40.4%; in assay [13], 22.6%; in [14] it was 46.8%; in assay [15] it was 101%; in assay [16], 100%.
